This is one part of the list. A number with no mark means an inactive call. Active and inactive are the calls of the source. Rule as the data show it, unless noted: active = activation above about 20%; inactive = the rest.
Columns and labels:
[1] = target: Peroxisome proliferator-activated receptor gamma (Homo sapiens) (UniProt P37231); assay: agonists of PPARgamma SRC-2 coactivator recruitment, confirmation, biochemical, HTS (AID 1297; in the data active = activation above about 22%;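 also: 0% = vehicle alone and 100% = reference agonist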); details: biochemical SRC-2 recruitment by PPARgamma; at 8 µM; stronger effect = higher value
[2] = target: Peroxisome proliferator-activated receptor gamma (Homo sapiens) (UniProt P37231); assay: PPARgamma agonists recruiting SRC-1 coactivator, confirmation, biochemical (AID 1300); details: PPARgamma–SRC-1 coactivator recruitment biochemical assay; at 8 µM; stronger effect = higher value;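 also: 0% = vehicle wells and 100% = reference agonist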
[3] = target: Peroxisome proliferator-activated receptor gamma (Homo sapiens) + Nuclear receptor coactivator 3 (Homo sapiens) (UniProt P37231+Q9Y6Q9); assay: PPARgamma-driven SRC-3 coactivator recruitment agonists, confirmation, biochemical (AID 1301; in the data active = activation above about 24%;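 also: 0% = vehicle wells and 100% = reference agonist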); details: biochemical PPARgamma-SRC-3 coactivator recruitment, agonist mode; at 8 µM; stronger effect = higher value
[4] = target: Photoreceptor-specific nuclear receptor (Homo sapiens) (UniProt Q9Y5X4); assay: NR2E3 agonists, confirmation, biochemical, TR-FRET (AID 2379); details: cell-free NR2E3 corepressor release, 5 h, at 3.98 µM, stronger effect = higher value
[5] = target: Peroxisome proliferator-activated receptor gamma (Homo sapiens) + Nuclear receptor corepressor 2 (Homo sapiens) (UniProt P37231+Q9Y618); assay: agonists of PPARg-NCOR2 corepressor interaction, counter-screen for NR2E3 agonist project, biochemical, TR-FRET (AID 504787; in the data active = inhibition above about 20%;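 also: 0% = DMSO vehicle and 100% = wells without protein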); details: TR-FRET PPARg-NCOR2 coregulator interaction, at 3.98 µM, stronger effect = higher value

Peroxisome proliferator-activated receptor gamma (Homo sapiens) + Nuclear receptor coactivator 3 (Homo sapiens), sequence (P37231 whole entry, looked up): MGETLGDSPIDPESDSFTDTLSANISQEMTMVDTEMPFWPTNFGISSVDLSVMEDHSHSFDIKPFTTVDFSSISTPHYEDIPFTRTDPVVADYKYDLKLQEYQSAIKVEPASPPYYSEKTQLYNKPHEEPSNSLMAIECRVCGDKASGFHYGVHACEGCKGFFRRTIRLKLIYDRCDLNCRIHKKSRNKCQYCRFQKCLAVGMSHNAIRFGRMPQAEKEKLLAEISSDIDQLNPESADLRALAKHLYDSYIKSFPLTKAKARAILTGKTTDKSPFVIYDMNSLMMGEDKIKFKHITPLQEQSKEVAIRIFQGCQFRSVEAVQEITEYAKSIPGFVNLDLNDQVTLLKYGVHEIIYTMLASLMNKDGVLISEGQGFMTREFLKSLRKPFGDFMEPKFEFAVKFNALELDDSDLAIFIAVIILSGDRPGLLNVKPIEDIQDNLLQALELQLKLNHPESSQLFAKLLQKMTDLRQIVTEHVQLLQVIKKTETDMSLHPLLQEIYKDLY
Peroxisome proliferator-activated receptor gamma (Homo sapiens) + Nuclear receptor coactivator 3 (Homo sapiens), sequence (Q9Y6Q9 whole entry, looked up): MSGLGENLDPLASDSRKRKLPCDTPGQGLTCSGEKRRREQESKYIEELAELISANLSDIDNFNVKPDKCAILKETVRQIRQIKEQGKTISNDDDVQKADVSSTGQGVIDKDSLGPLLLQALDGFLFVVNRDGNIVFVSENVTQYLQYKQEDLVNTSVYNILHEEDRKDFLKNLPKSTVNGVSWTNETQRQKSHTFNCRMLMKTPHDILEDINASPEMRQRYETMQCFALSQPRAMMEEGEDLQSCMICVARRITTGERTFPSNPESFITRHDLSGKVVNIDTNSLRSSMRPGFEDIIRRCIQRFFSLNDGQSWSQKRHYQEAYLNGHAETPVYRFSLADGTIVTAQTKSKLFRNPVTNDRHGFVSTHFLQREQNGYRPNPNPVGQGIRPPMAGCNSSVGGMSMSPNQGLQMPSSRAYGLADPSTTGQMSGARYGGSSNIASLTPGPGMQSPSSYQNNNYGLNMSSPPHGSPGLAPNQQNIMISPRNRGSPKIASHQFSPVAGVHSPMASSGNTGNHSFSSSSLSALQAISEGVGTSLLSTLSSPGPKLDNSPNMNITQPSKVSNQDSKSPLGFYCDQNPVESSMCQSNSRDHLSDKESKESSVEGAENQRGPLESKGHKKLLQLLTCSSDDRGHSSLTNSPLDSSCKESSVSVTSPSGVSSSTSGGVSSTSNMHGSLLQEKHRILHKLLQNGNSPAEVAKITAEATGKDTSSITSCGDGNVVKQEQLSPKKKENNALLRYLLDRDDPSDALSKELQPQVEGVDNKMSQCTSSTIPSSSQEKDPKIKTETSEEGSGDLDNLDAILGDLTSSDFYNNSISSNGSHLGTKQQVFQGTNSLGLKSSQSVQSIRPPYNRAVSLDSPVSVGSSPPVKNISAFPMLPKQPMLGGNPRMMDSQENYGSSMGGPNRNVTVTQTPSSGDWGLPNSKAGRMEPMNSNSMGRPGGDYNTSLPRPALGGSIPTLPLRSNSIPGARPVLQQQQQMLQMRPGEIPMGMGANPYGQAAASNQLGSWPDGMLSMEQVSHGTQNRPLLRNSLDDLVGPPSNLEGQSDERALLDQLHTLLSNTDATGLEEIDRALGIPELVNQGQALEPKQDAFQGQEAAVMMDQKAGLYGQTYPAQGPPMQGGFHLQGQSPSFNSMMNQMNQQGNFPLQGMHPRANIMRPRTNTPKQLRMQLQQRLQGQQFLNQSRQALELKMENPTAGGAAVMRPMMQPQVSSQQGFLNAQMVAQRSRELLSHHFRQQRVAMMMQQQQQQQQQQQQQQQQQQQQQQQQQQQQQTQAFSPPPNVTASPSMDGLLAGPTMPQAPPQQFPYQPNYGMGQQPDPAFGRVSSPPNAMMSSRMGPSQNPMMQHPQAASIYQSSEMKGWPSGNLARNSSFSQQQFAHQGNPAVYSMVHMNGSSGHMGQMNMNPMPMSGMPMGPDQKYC
Peroxisome proliferator-activated receptor gamma (Homo sapiens), sequence (P37231 whole entry, looked up): as the sequence (P37231 whole entry, looked up) above
Photoreceptor-specific nuclear receptor (Homo sapiens), sequence (Q9Y5X4 whole entry, looked up): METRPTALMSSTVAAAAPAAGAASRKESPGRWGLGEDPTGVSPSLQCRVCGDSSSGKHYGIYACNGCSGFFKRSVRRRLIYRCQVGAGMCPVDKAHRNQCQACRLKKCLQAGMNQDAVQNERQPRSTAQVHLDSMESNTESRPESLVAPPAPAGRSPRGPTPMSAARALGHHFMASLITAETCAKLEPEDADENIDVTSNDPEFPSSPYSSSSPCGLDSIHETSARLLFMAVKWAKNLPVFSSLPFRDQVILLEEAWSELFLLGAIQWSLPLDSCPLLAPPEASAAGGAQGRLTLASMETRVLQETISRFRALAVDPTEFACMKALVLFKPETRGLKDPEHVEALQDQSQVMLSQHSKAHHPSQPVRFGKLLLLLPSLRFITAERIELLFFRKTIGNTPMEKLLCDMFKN

SMILES	activation [1]	activation [2]	activation [3]	activation (reported as inhibition) [4] [%]	inhibition [5] [%]
CCn1c(=O)cc(SCC(=O)NCc2ccc3c(c2)OCO3)c2ccccc21	22.7% (active)	15.8%	18.1%		
CCc1c(-c2ccccc2)nc(N)c(C#N)c1-c1cccs1	11.1%	13.3%	8.84%		
O=C(Oc1ccccc1)Oc1ccc2c(c1)oc(=O)c1ccccc12	27.9% (active)	16.1%	19.9%	1.72	6.42
CCc1ccc(-n2c(SCc3cc(=O)n4cc(Br)ccc4n3)nc3[nH]ncc3c2=O)cc1	40.9% (active)	26.6% (active)	28.8% (active)		

Source: PubChem BioAssay
